Results published in PubChem BioAssay AID1159580 (chemical genetic matrix, 2015).
Several values for one entry are separate records, joined by “and”; a condition that tells them apart may be missing. Equal values may be shown once. Among all 5,500 compounds or so, about 2,000 (36%) were called active. Another 18% or so got no clear call; they are omitted. No stated cut-off is given here; in the data, active means normalized growth mostly below about 0.91 (no sharp cut-off); inconclusive means no clear call, values can overlap the other calls; inactive means mostly above about 0.92. The list shows a part of the results.

Assay: chemical genetic growth profiling, strain panel (AID 1159580);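 further: tested at 20 µM; growth read once vehicle control cultures reached saturation at 30 °C; 1 = growth at the plate median or of vehicle wells; lower values mean less growth of the strain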
Settings: S. cerevisiae deletion strains, growth OD

Measured: normalized growth

CC1CCCC(C)N1NC(=O)c1ccc(Cl)c(S(N)(=O)=O)c1 (stereo unspecified)
inactive: locus YAL013W, strain DEP1, active compounds read low 1 | locus YAL021C, strain ccr4, active compounds read low 1 | locus YAL026C, strain drs2, active compounds read low 1.03 | locus YAL030W, strain snc1, active compounds read low 0.989 | locus YBL061C, strain skt5, active compounds read low 1.02 | locus YBR009C, strain hhf1, active compounds read low 1.02 | locus YBR021W, strain FUR4, active compounds read low 1.09 | locus YBR023C, strain chs3, active compounds read low 1.01 | locus YBR171W, strain sec66, active compounds read low 1.03 | locus YBR229C, strain ROT2, active compounds read low 0.996 | locus YBR231C, strain swc5, active compounds read low 1.05 | locus YBR279W, strain paf1, active compounds read low 1 | locus YCL011C, strain gbp2, active compounds read low 0.932 | locus YCL016C, strain dcc1, active compounds read low 1.02 | locus YCL029C, strain bik1, active compounds read low 0.974 | locus YCL069W, strain vba3, active compounds read low 1 | locus YCR088W, strain abp1, active compounds read low 1.01 | locus YDL005C, strain med2, active compounds read low 1.01 | locus YDL035C, strain GPR1, active compounds read low 1.01 | locus YDL040C, strain nat1, active compounds read low 1.01 | locus YDL074C, strain BRE1, active compounds read low 0.991 | locus YDL101C, strain DUN1, active compounds read low 0.983 | locus YDL134C, strain PPH21, active compounds read low 1 | locus YDL185W, strain tfp1, active compounds read low 0.964 | locus YDL192W, strain arf1, active compounds read low 0.988 | locus YDR001C, strain nth1, active compounds read low 1.01 | locus YDR069C, strain doa4, active compounds read low 1.01 | locus YDR101C, strain arx1, active compounds read low 0.99 | locus YDR137W, strain rgp1, active compounds read low 1.01 | locus YDR150W, strain NUM1, active compounds read low 0.992 | locus YDR159W, strain sac3, active compounds read low 1.02 | locus YDR162C, strain NBP2, active compounds read low 0.997 | locus YDR195W, strain ref2 1 | locus YDR297W, strain sur2, active compounds read low 1.01 | locus YDR318W, strain mcm21, active compounds read low 1 | locus YDR334W, strain swr1, active compounds read low 1.02 | locus YDR335W, strain msn5, active compounds read low 1.02 | locus YDR388W, active compounds read low 0.998 | locus YDR392W, strain spt3, active compounds read low 1.03 | locus YDR502C, strain sam2, active compounds read low 0.993 | locus YEL003W, strain gim4, active compounds read low 1.02 | locus YEL037C, strain rad23, active compounds read low 1.02 | locus YEL061C, strain CIN8 (second series), active compounds read low 1.01 | locus YEL061C, strain CIN8, active compounds read low 1 | locus YER015W, strain faa2, active compounds read low 1.02 | locus YER016W, strain bim1, active compounds read low 1.02 | locus YER110C, active compounds read low 0.983 | locus YER111C, strain swi4, active compounds read low 1.01 | locus YER155C, strain BEM2 (second series), active compounds read low 1.04 | locus YER155C, strain BEM2, active compounds read low 1 | locus YER167W, strain BCK2, active compounds read low 0.997 | locus YFR010W, strain ubp6, active compounds read low 1.03 | locus YGL078C, strain dbp3, active compounds read low 0.997 | locus YGL086W, strain mad1, active compounds read low 1 | locus YGL167C, strain pmr1, active compounds read low 1.01 | locus YGL173C, strain kem1, active compounds read low 1.03 | locus YGL227W, strain vid30, active compounds read low 1.02 | locus YGL240W, strain doc1, active compounds read low 1.01 | locus YGL248W, strain PDE1, active compounds read low 1 | locus YGL253W, strain hxk2, active compounds read low 1.02 | locus YGR078C, strain PAC10, active compounds read low 0.983 | locus YGR135W, strain pre9, active compounds read low 0.993 | locus YGR229C, strain SMI1, active compounds read low 0.991 | locus YGR252W, strain gcn5, active compounds read low 1.2 | locus YHR013C, strain ard1, active compounds read low 1.01 | locus YHR027C, strain rpn1, active compounds read low 1.01 | locus YHR030C, strain SLT2, active compounds read low 0.998 and 0.962 | locus YHR079C, strain IRE1 (second series), active compounds read low 0.985 | locus YHR079C, strain IRE1, active compounds read low 0.949 | locus YHR094C, strain hxt1, active compounds read low 0.986 | locus YHR129C, strain ARP1, active compounds read low 0.984 | locus YHR142W, strain chs7, active compounds read low 1.01 | locus YHR200W, strain rpn10, active compounds read low 1 | locus YIL066C, strain RNR3, active compounds read low 0.995 | locus YIL073C, strain SPO22, active compounds read low 0.874 | locus YIL125W, strain kgd1, active compounds read low 0.956 | locus YIR030C, strain dcg1, active compounds read low 0.998 | locus YJL092W, strain hpr5, active compounds read low 1.02 | locus YJL095W, strain BCK1 (second series), active compounds read low 1.01 | locus YJL095W, strain BCK1, active compounds read low 0.972 and 0.992 | locus YJL115W, strain asf1, active compounds read low 1.01 | locus YJL129C, strain trk1, active compounds read low 1.03 | locus YJL134W, strain LCB3, active compounds read low 0.993 | locus YJL154C, strain vps35, active compounds read low 1.02 | locus YJL164C, strain tpk1, active compounds read low 1 | locus YJL166W, strain qcr8, active compounds read low 0.989 | locus YJL168C, strain set2, active compounds read low 0.993 | locus YJL187C, strain SWE1 (second series), active compounds read low 0.966 | locus YJR043C, strain POL32, active compounds read low 0.982 | locus YJR066W, strain TOR1, active compounds read low 0.962 | locus YJR075W, strain HOC1, active compounds read low 0.985
